The nature of assay [1]: ATG_CRE_CIS: Attagene CIS-FACTORIAL HepG2 Assay for human cAMP Responsive Element (CRE) binding protein 3 (AID 2282926). To be noted: HepG2 CRE cis-reporter, Attagene multiplexed mRNA; actives raise or lower the signal. In a few lines: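 Assay format: transient reporter transfection of HepG2, 24 h treatment, total RNA isolation with DNase I step. Reporter abundance read by fluorescence after PCR and capillary separation; DMSO-normalised gain or loss fitting.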

Assay [2] deals with CCAAT/enhancer-binding protein beta (Homo sapiens) (UniProt P17676). As to the kind of experiment: ATG_C_EBP_CIS: Attagene CIS-FACTORIAL HepG2 Assay for human CCAAT/Enhancer Binding Protein (C/EBP) beta (AID 2282927). The note with it: HepG2 Attagene cis-factorial transcription factor reporter; actives raise or lower the signal. In a few lines: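 HepG2 transiently transfected with multiplexed reporter units under cis-regulatory promoters reporting endogenous C/EBPb activity. After 24 h exposure, reporter mRNA assayed by RT-PCR, fluorescent labelling, HpaI digestion and capillary electrophoresis; bidirectional fitting versus DMSO.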
Sequence of CCAAT/enhancer-binding protein beta (Homo sapiens) (P17676 whole entry, looked up): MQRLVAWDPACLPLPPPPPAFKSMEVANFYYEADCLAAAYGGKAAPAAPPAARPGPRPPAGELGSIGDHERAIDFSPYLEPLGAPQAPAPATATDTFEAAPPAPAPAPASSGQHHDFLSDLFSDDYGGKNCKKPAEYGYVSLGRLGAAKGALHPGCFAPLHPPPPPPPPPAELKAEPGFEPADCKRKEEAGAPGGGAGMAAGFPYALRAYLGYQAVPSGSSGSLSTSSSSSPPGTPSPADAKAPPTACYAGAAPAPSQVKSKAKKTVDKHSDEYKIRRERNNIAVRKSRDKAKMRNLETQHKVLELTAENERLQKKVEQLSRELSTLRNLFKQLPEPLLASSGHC

Assay [3] in a line: ATG_CMV_CIS: Attagene CIS-FACTORIAL HepG2 Assay for human CMV (Internal Marker) (AID 2282928).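 Note: endpoint acts as a background internal control marker rather than a target.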 The note with it: HepG2 CMV promoter reporter, transcription factor profiling; actives raise or lower the signal. In a few lines: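 24 h chemical treatment, HepG2 with transient multi-reporter transfection; RNA → oligo(dT) RT → PCR → 6-FAM extension → HpaI digest → CE fluorescence. Bidirectional fit, DMSO negative control.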

Assay [4] can be described thus: ATG_DR4_LXR_CIS: Attagene CIS-FACTORIAL HepG2 Assay for human Liver X Receptor (LXR), DR4 submotif (AID 2282929). To be noted: HepG2 Attagene DR4 cis-reporter, mRNA transcription; actives raise or lower the signal. The procedure, abridged:
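DR4 cis-reporter in HepG2, 24 h exposure. Detection: RT-PCR, 6-FAM labelling, CE fragment analysis. Endpoint fitted bidirectionally, DMSO = baseline.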

In assay [5] the target is Aryl hydrocarbon receptor (Homo sapiens) (UniProt P35869). Briefly: ATG_Ahr_CIS: Attagene CIS-FACTORIAL HepG2 Assay for human Aryl Hydrocarbon Receptor (Ahr) (AID 2282930). The note with it: HepG2 AhR cis-factorial reporter transcription; actives raise or lower the signal. The procedure, abridged: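 HepG2 cells transiently transfected with cis-element-driven multiplexed reporter units; endogenous AhR activity read as reporter mRNA 24 h after dosing, via RT-PCR, 6-FAM labelling, HpaI digestion and capillary electrophoresis. Bidirectional fit relative to DMSO.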
Sequence of Aryl hydrocarbon receptor (Homo sapiens) (P35869 whole entry, looked up): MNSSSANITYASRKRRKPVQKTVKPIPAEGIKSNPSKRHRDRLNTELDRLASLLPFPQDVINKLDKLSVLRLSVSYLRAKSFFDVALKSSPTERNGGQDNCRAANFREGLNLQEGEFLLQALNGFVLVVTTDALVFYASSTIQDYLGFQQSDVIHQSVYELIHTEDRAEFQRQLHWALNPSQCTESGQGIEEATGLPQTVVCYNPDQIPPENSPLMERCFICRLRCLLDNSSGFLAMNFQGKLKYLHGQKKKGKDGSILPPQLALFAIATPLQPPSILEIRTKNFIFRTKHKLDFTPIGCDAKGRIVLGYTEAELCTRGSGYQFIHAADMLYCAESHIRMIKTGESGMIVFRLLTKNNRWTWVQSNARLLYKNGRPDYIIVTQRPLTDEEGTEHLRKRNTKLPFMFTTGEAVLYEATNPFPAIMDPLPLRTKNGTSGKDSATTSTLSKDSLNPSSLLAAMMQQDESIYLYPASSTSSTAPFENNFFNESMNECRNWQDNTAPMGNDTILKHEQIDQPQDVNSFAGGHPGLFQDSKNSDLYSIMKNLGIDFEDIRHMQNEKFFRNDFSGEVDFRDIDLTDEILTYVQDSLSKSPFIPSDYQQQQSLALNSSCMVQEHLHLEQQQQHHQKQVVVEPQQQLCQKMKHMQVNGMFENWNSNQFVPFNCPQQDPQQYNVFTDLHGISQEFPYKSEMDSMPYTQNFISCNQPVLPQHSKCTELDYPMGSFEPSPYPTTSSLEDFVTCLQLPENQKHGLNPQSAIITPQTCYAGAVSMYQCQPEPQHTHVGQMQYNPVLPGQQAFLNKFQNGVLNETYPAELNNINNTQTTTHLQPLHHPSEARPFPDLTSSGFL

Assay [6] in a line: ATG_AP_1_CIS: Attagene CIS-FACTORIAL HepG2 Assay for human Activator Protein 1 (AP-1) (AID 2282931). The note with it: HepG2 Attagene cis-factorial AP-1 reporter mRNA; actives raise or lower the signal. In a few lines: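 Cis-regulated reporter units transiently expressed in HepG2 report endogenous transcription-factor activity. Signal: reporter mRNA at 24 h, via RT-PCR and fluorescent capillary electrophoresis. Endpoint derived by bidirectional fitting, DMSO as negative control.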

The nature of assay [7]: ATG_AP_2_CIS: Attagene CIS-FACTORIAL HepG2 Assay for human Activator Protein 2 (AP-2) (AID 2282932). To be noted: HepG2 AP-2 cis-reporter, Attagene transcription factor profiling; actives raise or lower the signal. In a few lines: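 Liver-derived HepG2 line, cis-reporter system measuring endogenous factors; 24 h dosing; reporter mRNA detected by fluorescent RT-PCR and capillary electrophoresis.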

The nature of assay [8]: ATG_BRE_CIS: Attagene CIS-FACTORIAL HepG2 Assay for human Bone Morphogenetic Protein (BMP) Response Element (BRE) (AID 2282933). The note with it: HepG2 BMP response element reporter, Attagene transcription factor profiling; actives raise or lower the signal. The procedure, abridged:
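Transient MRTU transfection of human HepG2 liver cells; 24 h compound treatment; total RNA isolated, reverse-transcribed, PCR-amplified, 6-FAM labelled, HpaI-cut, capillary electrophoresis. DMSO = negative control/baseline, bidirectional fit.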

Assay [9] deals with Retinoic acid receptor alpha (Homo sapiens) (UniProt P10276). Briefly: ATG_DR5_RAR_CIS: Attagene CIS-FACTORIAL HepG2 Assay for human Retinoic Acid Receptor Alpha (RARE), DR5 submotif (AID 2282934).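 For AC50: reporter responds to endogenous RAR alpha beta and gamma in HepG2 not RARA alone.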 The note with it: HepG2 Attagene cis-factorial RARE DR5 reporter, mRNA; actives raise or lower the signal. The procedure, abridged: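 HepG2 cells transiently transfected with multiplexed reporter units; DR5 cis-element drives reporter through endogenous transcription factors. After 24 h dosing, reporter mRNA quantified by RT-PCR, fluorescent labeling, HpaI digestion and capillary electrophoresis; bidirectional fitting versus DMSO.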
Sequence of Retinoic acid receptor alpha (Homo sapiens) (P10276 whole entry, looked up): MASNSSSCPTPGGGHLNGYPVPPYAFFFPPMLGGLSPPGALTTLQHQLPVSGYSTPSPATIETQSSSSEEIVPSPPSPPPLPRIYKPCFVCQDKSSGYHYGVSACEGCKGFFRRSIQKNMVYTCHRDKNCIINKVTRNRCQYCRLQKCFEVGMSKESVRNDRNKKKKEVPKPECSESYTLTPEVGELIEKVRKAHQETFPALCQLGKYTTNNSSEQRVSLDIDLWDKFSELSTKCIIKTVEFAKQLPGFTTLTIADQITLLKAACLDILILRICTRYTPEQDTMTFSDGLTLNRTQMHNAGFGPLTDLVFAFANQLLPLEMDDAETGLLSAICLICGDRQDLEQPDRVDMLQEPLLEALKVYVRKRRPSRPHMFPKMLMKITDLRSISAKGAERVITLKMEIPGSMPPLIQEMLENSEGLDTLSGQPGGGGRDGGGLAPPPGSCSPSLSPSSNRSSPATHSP

The target in assay [10] is Transcription factor E2F1 (Homo sapiens) (UniProt Q01094). As to the kind of experiment: ATG_E2F_CIS: Attagene CIS-FACTORIAL HepG2 Assay for human E2F Transcription Factor 1 (AID 2282935). To be noted: HepG2 Attagene cis-reporter, E2F reporter RNA transcripts; actives raise or lower the signal. In a few lines:
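Liver-derived HepG2 cells expressing transfected promoter-driven reporter units received test chemical for 24 hours. Signal gains or losses were fitted bidirectionally against DMSO.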

Assay [11] can be described thus: ATG_E_Box_CIS: Attagene CIS-FACTORIAL HepG2 Assay for human Enhancer Box (E-box) (AID 2282936). To be noted: HepG2 E-box cis-reporter transcription, actives raise or lower the signal. The procedure, abridged: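 In this cell-based setup, HepG2 cells bearing transfected promoter-driven reporter units were exposed to chemicals for 24 h; reporter transcripts were amplified, 6-FAM-labelled, cut with HpaI and sized by capillary electrophoresis.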

Assay [12] is described as follows: ATG_M_61_CIS: Attagene CIS-FACTORIAL HepG2 Assay for M61 Transcription Factor (Internal Marker) (AID 2282937). To be noted: HepG2 Attagene CIS-FACTORIAL M61 internal marker reporter; actives raise or lower the signal. The procedure, abridged:
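Background-control endpoint: HepG2 cells with cis-regulated reporter constructs, 24 h exposure, reporter mRNA detected via fluorescent primer extension and capillary electrophoresis; values from bidirectional fitting with DMSO baseline.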

Assay [13] can be described thus: ATG_EGR_CIS: Attagene CIS-FACTORIAL HepG2 Assay for human Early Growth Response 1 (EGR1) (AID 2282938). The note with it: HepG2 Attagene CIS-FACTORIAL EGR reporter mRNA; actives raise or lower the signal. In a few lines:
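Endpoint derived by bidirectional fitting versus DMSO vehicle. Method: cis-promoter reporter units transfected into HepG2, 24 h dosing, RNA isolation, RT-PCR with 6-FAM primer extension and HpaI digestion, then capillary electrophoresis fluorescence detection.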

Molecules are shown by their SMILES. Activity calls are given as the source filed them. Rule for the calls: active = hit-call score of the fitted dose curve at least 0.9, where 1 is the maximum; inactive = score below 0.9.

Sequence of Transcription factor E2F1 (Homo sapiens) (Q01094 whole entry, looked up): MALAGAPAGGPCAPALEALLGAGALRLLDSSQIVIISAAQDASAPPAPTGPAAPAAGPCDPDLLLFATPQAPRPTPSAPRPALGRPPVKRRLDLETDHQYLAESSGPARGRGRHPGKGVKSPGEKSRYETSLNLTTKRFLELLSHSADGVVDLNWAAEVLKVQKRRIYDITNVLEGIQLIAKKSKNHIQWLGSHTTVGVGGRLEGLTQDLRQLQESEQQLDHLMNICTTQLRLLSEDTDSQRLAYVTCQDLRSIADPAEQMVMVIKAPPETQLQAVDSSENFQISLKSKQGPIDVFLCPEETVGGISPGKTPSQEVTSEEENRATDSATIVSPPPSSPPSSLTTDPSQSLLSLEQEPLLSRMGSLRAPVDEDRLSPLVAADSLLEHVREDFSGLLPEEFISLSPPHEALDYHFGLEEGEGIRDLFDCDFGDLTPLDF

On to `CC(C)(c1ccccc1)c1cc(-n2nc3ccccc3n2)c(O)c(C(C)(C)c2ccccc2)c1`, for which the result in assay [1], in assay [2], in assay [3], in [4], in [5] and in assay [6] was inactive. In addition, the result in [7], in assay [8], in assay [9], in assay [10], in assay [11] and in assay [12] was inactive. Also, the call in assay [13] was inactive.

As to `OC(c1ccc(Cl)cc1)(c1ccc(Cl)cc1)c1cccnc1`, the compound was called inactive in assay [1], in assay [3], in assay [5], in assay [6], in assay [7] and in [8]. The result in assay [9], in assay [10], in assay [11], in assay [12] and in assay [13] was inactive. The half-maximal activity concentration (AC50) in assay [2] and in assay [4] was 11.1 µM (active) throughout.

As to `CCOC(=O)C(SP(=S)(OC)OC)c1ccccc1` (configuration not stated), the call in assay [1], in assay [2], in assay [3], in assay [4], in assay [5] and in [6] was inactive. The outcome in assay [7], in assay [8], in assay [9], in assay [10], in [11] and in [12] was inactive. The result in [13] was inactive.

As to `CC(C)(C1CCC(O)CC1)C1CCC(O)CC1` (configuration not stated), the compound was called inactive in [1], in [2], in assay [3], in [4], in [5] and in [6]. Besides, the call in assay [7], in [8], in [9], in [10], in [11] and in assay [12] was inactive. The outcome in [13] was inactive.

On to `O=S(=O)(c1ccc(Cl)cc1)c1cc(Cl)c(Cl)cc1Cl`, for which the half-maximal activity concentration (AC50) in assay [1] is 37.8 µM (active); in assay [3] it was 42.5 µM (active); in assay [4], 40.9 µM (active); in assay [9], 100 µM (active). The outcome in assay [2], in assay [5], in [6], in assay [7], in [8] and in [10] was inactive. Moreover, the result in assay [11], in assay [12] and in [13] was inactive.

Consider `CCN(CCO)CCO`, for which the compound was classed as inactive in assay [1], in [2], in [3], in [4], in assay [5] and in [6]. Also, the outcome in [7], in assay [8], in [9], in assay [10], in [11] and in assay [12] was inactive. Also, in assay [13], the outcome was inactive.

For `COc1ccc([N+](=O)[O-])cc1O`, the call in [1], in [2], in assay [3], in assay [4], in assay [5] and in [6] was inactive. The outcome in assay [7], in [8], in assay [9], in [10], in assay [11] and in assay [12] was inactive. The compound was called inactive in assay [13].

As to `CC(C)N(C(=O)CCl)c1ccccc1`, the call in [1], in assay [2], in [3], in [5], in assay [8] and in [12] was inactive. In addition, in assay [13], the outcome was inactive. Also, the concentration at half-maximal activity (AC50) is 8.6 µM (active) in assay [4]; 11.6 µM (active) in assay [6]; 50.4 µM (active) in [7]; 59.1 µM (active) in [9]; 48.1 µM (active) in assay [10]; 18 µM (active) in assay [11].

On to `CC(=Cc1ccccc1)[N+](=O)[O-]`, for which the result in [1], in assay [2], in assay [5], in [8], in assay [9] and in assay [12] was inactive. In addition, the compound was classed as inactive in [13]. The AC50 in assay [3] was 19.3 µM (active); in assay [4] it was 5.88 µM (active); in [6], 19.9 µM (active); in assay [7], 16.6 µM (active); in assay [10], 13.5 µM (active); in assay [11], 17 µM (active).

A word on the AC50: it is the concentration at which the activity in the assay is half-maximal.

The values are drawn from PubChem BioAssay (EPA / NIEHS).
